Sampled rows, rich in hits. Any-hit rate of the full collection: about 6.6%.
TGFb inhibitor: inhibitors of TGF-b signaling; HepG2 CAGA-GFP TGF-b/SMAD3 reporter, GFP fluorescence, 18 h; TGF-beta stimulated, 500 pg/mL final; 410,000 compounds, 1.2% hits; Potency, µM (top dose mostly 46.1 µM), actives largely listed as inhibitors; further: nearly all actives have a fitted effect of over 65% in size
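HEPG2 CAGA-GFP cells (1000/well, DMEM with 1% FBS) were pre-incubated 2 h at 37 degrees C, given compound by pin tool, then stimulated with TGF-beta at 500 pg/mL final for 18 h before per-cell GFP fluorescence imaging.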
HepG2 tox-1: HepG2 cytotoxicity, counter-screen for TGF-b inhibitors; HepG2 CAGA-GFP viability, ATP luminescence, 18 h; 410,000 compounds, 0.76% hits; Potency, µM (top dose mostly 46.1 µM), usual class: cytotoxic
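CellTiter-Glo luminescence gave cytotoxicity after 18 hours at 37 degrees C. The cells were HepG2 CAGA-GFP in 1% FBS DMEM, stimulated with 500 pg/mL TGF-beta after compound addition. %Activity was normalised to no-cell wells (complete cell-killing) and DMSO (no toxicity), and curves were fitted and classified.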
HT1080 IDH1KD tx: HT-1080 IDH1 knockdown cell toxicity (counter line). 360,000 compounds, 2% hits. HT-1080 IDH1 knockdown viability, ATP luminescence, 48 h. Potency, µM (titrated, usually from 46.1 µM), usual class: cytotoxic
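Assay cells: HT-1080 with IDH1 knockdown, 750 per well, RPMI/5% FBS. Exposure: 48 h at 37 °C following 2 h pre-incubation. Read: CellTiter-Glo luminescence; fitted concentration-response, curve class assigned.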
KB-3-1 tox: kills parental KB-3-1 adenocarcinoma cells; Potency, µM (top dose mostly 46.1 µM), most hits filed as cytotoxic; KB-3-1 viability, CellTiter-Glo ATP luminescence, 72 h; 400,000 compounds, 1.4% hits; further: nearly all actives have a fitted effect of over 60% in size
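Cells are dispensed, compounds pinned in, plates held at 37 °C for 72 h, then CellTiter-Glo is added and luminescence read after 10 minutes. Cell line: parental KB-3-1 in phenol-red-free DMEM, 10% FBS.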
HT1080-NT tox: kills 2HG-producing HT-1080-NT fibrosarcoma cells. HT-1080-NT fibrosarcoma viability, CellTiter-Glo ATP luminescence, 48 h. Potency, µM (doses to about 46.1 µM), actives largely listed as cytotoxic. 360,000 compounds, 1.6% hits. AID 686970;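 further: NT is the 2HG producing partner of a matched IDH1 knockdown line; nearly all actives have a fitted effect of over 55% in size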
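Read-out is CellTiter-Glo luminescence after 10 minutes at room temperature, following 48 hours' compound treatment of HT-1080-NT cells (750 cells/well, RPMI, 5% FBS, 37 degrees C).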
KB-V1 MDR tox: kills drug-selected multidrug resistant KB-V1 cells. KB-V1 MDR cells viability, CellTiter-Glo, 72 h. Potency, µM (top dose mostly 46.1 µM), usual class: cytotoxic. 400,000 compounds, 3.4% hits. AID 1347076; further: nearly all actives have a fitted effect of over 60% in size
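In this primary screen, KB-V1 cells overexpressing P-gp are incubated with library compounds (lowest to highest concentration) for 72 h at 37 degrees C before a luminescent ATP viability read.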
TGFb confirm: confirmation of TGF-b signaling inhibitors in HepG2 reporter cells; shares compounds with TGFb inhibitor; HepG2 CAGA-GFP TGF-b reporter, GFP fluorescence, 18 h; cells stimulated with TGF-beta, 500 pg/mL; Potency, µM (series often up to 46.1 µM), most hits filed as inhibitors; 1,600 compounds, 63% hits; further: nearly all actives have a fitted effect of over 65% in size
HepG2 tox-2: HepG2 cytotoxicity, TGF-b inhibitor counterscreen; Potency, µM (doses to about 46.1 µM), actives largely listed as inhibitors; AID 720535; HepG2 CAGA-GFP viability, ATP luminescence, 18 h; cells stimulated with TGF-beta, 500 pg/mL; shares compounds with TGFb inhibitor; 1,600 compounds, 27% hits; further: nearly all actives have a fitted effect of over 70% in size
TGFb CCL64 inh: orthogonal confirmation of TGF-b inhibitors in CCL64 cells; shares compounds with TGFb inhibitor; CCL64 CAGA-GFP reporter, TGF-b stimulated, GFP fluorescence, 18 h; Potency, µM (highest dose often 46.1 µM), actives largely listed as inhibitors; 1,600 compounds, 41% hits; AID 720536; further: nearly all actives have a fitted effect of over 65% in size
TGFb COP inh: TGF-b inhibition validated with COP promoter; shares compounds with TGFb inhibitor; HepG2 COP-GFP TGF-b reporter, GFP fluorescence, 18 h; cells stimulated by added recombinant TGF-beta; Potency, µM (highest dose often 46.1 µM), hits mostly inhibitors; 1,600 compounds, 3% hits; AID 720537; further: nearly all actives have a fitted effect of over 70% in size
Hits are given with their value; – = inactive; ? = inconclusive; · = not tested or not shown. The call rests on the fitted dose curve; in most records, active means well fitted curve in the direction sought with a large enough effect; inconclusive means small, poorly fitted or top-dose-only effect, or another doubt; inactive means no such curve, though single readings can be large; an effect the other way counts as inactive or inconclusive.

SMILES | TGFb inhibitor | HepG2 tox-1 | HT1080 IDH1KD tx | KB-3-1 tox | HT1080-NT tox | KB-V1 MDR tox | TGFb confirm | HepG2 tox-2 | TGFb CCL64 inh | TGFb COP inh
CN1CCN(c2ccc([N+](=O)[O-])c3no[n+]([O-])c23)CC1 | 3.16µM | 8.91µM | 4.61µM | ? | 2.91µM | ? | 4.11µM | 5.17µM | 3.26µM | ?
CC(C)(C)n1nnnc1C(CCc1ccccc1)N1CCC2(CC1)C(=O)NCN2c1ccccc1 (stereo unspecified) | ? | – | ? | ? | ? | ? | · | · | · | ·
COc1ccc(C(c2nnnn2-c2ccc(OC)cc2)N2CCC(n3c(=O)[nH]c4ccccc43)CC2)cc1 (stereo unspecified) | 11.2µM | – | ? | ? | ? | ? | 16.4µM | – | 13µM | –
CCCOc1ccc(CSc2nc3ccccc3[nH]2)cc1 | 10µM | – | 11µM | – | ? | ? | – | ? | ? | –
c1cc2c3c(cccc3c1)CC2 | – | – | · | ? | · | ? | · | · | · | ·
CC1=CC(C)CC(C)OC(=O)CC(c2ccc(O)cc2)NC(=O)C(Cc2c(Br)[nH]c3ccccc23)N(C)C(=O)C(C)NC(=O)C(C)C1 (stereo unspecified) | 16µM | – | 0.052µM | 0.18µM | 1.3µM | 1.6µM | ? | ? | 0.26µM | –
CCOC(=O)c1c(N)n(CCCOC(=O)c2ccco2)c2nc3ccccc3nc12 | 2.8µM | 3.5µM | 18µM | 12µM | 23µM | ? | 4.1µM | 5.2µM | 23µM | 5.8µM
ClCCN(CCCl)c1ccc(C=Nc2ccc(/C=C/c3ccncc3)cc2)cc1 | – | – | · | – | · | – | · | · | · | ·
CC(=O)c1cn(Cc2ccc(F)cc2)c2ccccc12 | ? | – | – | – | – | ? | 9.2µM | 4.11µM | – | –
O=C(CN1CCCC1)c1ccccc1 | – | – | · | – | · | – | · | · | · | ·
O=C1NCN(c2ccccc2)C12CCN(C(c1cc3ccccc3o1)c1nnnn1Cc1ccccc1)CC2 (stereo unspecified) | 14µM | – | ? | ? | ? | – | 21µM | – | 15µM | –
Cc1ccc2c(c1)C1CN(C)CCC1N2C(=O)Nc1cccc(C(F)(F)F)c1 (stereo unspecified) | – | – | ? | – | ? | – | · | · | · | ·
CCN(CCCl)c1cc(CN(C)C)cc(NC(=O)c2ccc(C(=O)Nc3cc(CN(C)C)cc(N(CC)CCCl)c3)cc2)c1 | 4µM | – | 2.9µM | 0.52µM | 7.3µM | – | 1µM | 1µM | 1µM | ?
CCOC(=O)c1ccccc1N | – | – | · | – | · | ? | · | · | · | ·
CNc1cc(Cl)c2nonc2c1[N+](=O)[O-] | 5.62µM | – | 5.8µM | ? | 3.26µM | ? | 3.26µM | 13µM | 2.59µM | ?
O=c1[nH]c2ccccc2n1C1CCN(C(c2nnnn2C2CCCCC2)C2CC2)CC1 (stereo unspecified) | ? | – | – | – | – | – | · | · | · | ·
